According to PubChem BioAssay (Tox21):
Records with an inconclusive call do not appear. Where a call stands in place of a potency, no number is given. Activity calls are given as the source filed them. Unless noted, calls come from the whole dose curve; as a rule, active = well fitted curve in the direction sought with a large enough effect in the repeat runs; inconclusive = weak or mixed curves; inactive = no such curve, though single readings can be large; an effect the other way counts as inactive or inconclusive.

Legend:
[1] = A CellTox Green Cytotoxicity Assay to monitor cytotoxicity in HEK293 cells - 8 hour (AID 1224884); note: nearly all actives have a fitted effect of over 35% in size
Procedure, shortened: (§1)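 Cytotoxicity was tracked continuously in HEK293 cells by a DNA-binding dye excluded from viable cells. Compounds were transferred in DMSO 5 h after seeding; fluorescence was recorded at intervals up to 40 h.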

[2] = qHTS RealTime-Glo MT Cell Viability Assay in HepG2 cells - 16 hour (AID 1224885); note: nearly all actives have a fitted effect of over 50% in size; note: potency is the fitted concentration of half-maximal effect
Procedure, shortened: (§2)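 Luminescence read-out: viable HepG2 cells reduce a prosubstrate to a NanoLuc substrate, giving a signal proportional to live cell number. Reads taken at 0, 8, 16, 24, 32 and 40 h of compound exposure at 37 C.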

[3] = qHTS RealTime-Glo MT Cell Viability Assay in HEK293 cells - 24 hour (AID 1224886); note: nearly all actives have a fitted effect of over 50% in size; note: potency is the fitted concentration of half-maximal effect
Procedure, shortened: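 Nonlytic real-time viability readout: viable cells convert prosubstrate to NanoLuc substrate, giving luminescence proportional to live cell number. HEK293, 600 cells/well, compound added after 5 h, continuous culture at 37 C.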

[4] = qHTS RealTime-Glo MT Cell Viability Assay in HEK293 cells - 8 hour (AID 1224887); note: nearly all actives have a fitted effect of over 50% in size; note: potency is the fitted concentration of half-maximal effect
Procedure, shortened: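 Nonlytic bioluminescent viability monitoring. HEK293 at 600 cells/well with reagent; 5 h settle; compound transfer by pintool; plates held at 37 C and read at set time points.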

[5] = A CellTox Green Cytotoxicity Assay to monitor cytotoxicity in HEK293 cells - 16 hour (AID 1224888); note: nearly all actives have a fitted effect of over 35% in size
Procedure, shortened: as §1

[6] = A CellTox Green Cytotoxicity Assay to monitor cytotoxicity in HepG2 cells - 8 hour (AID 1224890); note: nearly all actives have a fitted effect of over 45% in size
Procedure, shortened: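 Real-time, homogeneous cytotoxicity readout: dead-cell DNA staining by CellTox Green in HepG2 monolayers, fluorescence measured at timed intervals up to 40 h of continuous compound exposure.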

[7] = qHTS assay to identify small molecule antagonists of the estrogen receptor alpha (ER-alpha) signaling pathway using the BG1 cell line in the presence of 0.1 nM 17-beta-estradiol - cell viability counter screen (AID 1259241); note: nearly all actives have a fitted effect of over 40% in size; note: potency is the fitted concentration of half-maximal effect
Procedure, shortened: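 Cells were plated and left 24 hr, compounds in DMSO were pinned in, 17beta-estradiol was added to 0.1 nM final, and after 22 hr CellTiter-Fluor reagent was added for 30 min before fluorescence was read.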

[8] = target: Estrogen receptor (Homo sapiens) (UniProt P03372); assay: qHTS assay to identify small molecule antagonists of the estrogen receptor alpha (ER-alpha) signaling pathway using the BG1 cell line in the presence of 0.1 nM 17-beta-estradiol (AID 1259244); note: nearly all actives have a fitted effect of over 50% in size; note: potency is the fitted concentration of half-maximal effect
Estrogen receptor (Homo sapiens), sequence (P03372 whole entry, looked up): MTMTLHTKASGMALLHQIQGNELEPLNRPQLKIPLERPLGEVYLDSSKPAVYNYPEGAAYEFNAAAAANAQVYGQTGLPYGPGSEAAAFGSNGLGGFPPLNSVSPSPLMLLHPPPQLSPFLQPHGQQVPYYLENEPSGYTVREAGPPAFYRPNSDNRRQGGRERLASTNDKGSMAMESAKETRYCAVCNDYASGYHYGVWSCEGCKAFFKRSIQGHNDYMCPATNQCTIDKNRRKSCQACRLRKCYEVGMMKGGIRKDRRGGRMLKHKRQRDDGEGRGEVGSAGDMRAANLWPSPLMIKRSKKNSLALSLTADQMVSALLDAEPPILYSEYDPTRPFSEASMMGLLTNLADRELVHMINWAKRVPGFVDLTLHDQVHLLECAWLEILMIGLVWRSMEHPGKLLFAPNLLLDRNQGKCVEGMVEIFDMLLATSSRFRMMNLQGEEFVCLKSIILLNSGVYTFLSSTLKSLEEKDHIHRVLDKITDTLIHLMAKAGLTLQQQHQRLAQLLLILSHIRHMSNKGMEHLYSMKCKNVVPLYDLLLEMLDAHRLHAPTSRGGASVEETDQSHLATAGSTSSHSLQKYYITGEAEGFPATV
Procedure, shortened: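 After 5 days in hormone-depleted medium (charcoal-stripped serum, no phenol red), VM7Luc4E2 cells were seeded, incubated 24 h, then co-treated with compound and 0.1 nM (final) estradiol for 22 h before luminescence detection.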

[9] = qHTS assay to identify small molecule HDAC inhibitors (AID 1259364); note: top concentration of the series differs between compounds; nearly all actives have a fitted effect of over 45% in size
Procedure, shortened: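 Homogeneous cell-based luminescent assay of endogenous class I/II HDAC activity; HCT-116 cells, 2 h compound exposure, 30 min HDAC-Glo development at RT.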

[10] = qHTS assay to identify small molecule HDAC inhibitors - cell viability counter screen (AID 1259365)
Procedure, shortened: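 Counter screen in wild-type HCT-116 cells: compounds dissolved in DMSO are pin-transferred onto overnight-plated cells and left 2hr at 37C. ATP-based CellTiter-Glo luminescence then measures viable cells.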

[11] = qHTS assay to identify small molecule agonists of the sonic hedgehog signaling (Shh) pathway - cell viability counter screen (AID 1259366); note: nearly all actives have a fitted effect of over 50% in size; note: potency is the fitted concentration of half-maximal effect
Procedure, shortened: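 Cells are plated at 2,000 per well and left 4hr at 37C, 5% CO2 before compound addition. After 23hr of treatment, CellTiter-Fluor reagent is added for 1hr at 37C and fluorescence is measured.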

[12] = qHTS assay to identify small molecule agonists of the sonic hedgehog signaling (Shh) pathway (AID 1259368; calls by dose curve;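 note: NIH/3T3-derived 3T3Gli1-Luc cells carrying a stable Gli1-driven firefly luciferase reporter; series mostly up to about 92 µM; nearly all actives have a fitted effect of over 15% in size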)
Procedure, shortened: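 Steps: seed 3T3 Gli1-Luc cells, incubate 4 hr at 37 C, pin-transfer compounds in DMSO alongside a positive control, incubate 24 hr, add luciferase detection reagent, wait 30 min at room temperature, read luminescence.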

[13] = qHTS RealTime-Glo MT Cell Viability Assay in HepG2 cells - 0 hour (AID 1224889); note: nearly all actives have a fitted effect of over 50% in size
Procedure, shortened: as §2

[14] = qHTS assay to identify small molecule phospholipidosis (PLD) inducers (AID 1259344; active = well fitted curve in the direction sought with a large enough effect; an effect the other way counts as inactive or inconclusive)
Procedure, shortened: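 HepG2 cells, 900/well, treated with compound plus LipidTOX Red for 24 h at 37 C; amiodarone positive and DMSO negative controls. Fixed with paraformaldehyde/Hoechst, then high-content imaging scored LipidTOX pit count and integrated intensity per well and per cell.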

[15] = qHTS assay to identify small molecule antagonists of the sonic hedgehog signaling (Shh) pathway (AID 1259369; calls by dose curve; note: nearly all actives have a fitted effect of over 45% in size; note: potency is the fitted concentration of half-maximal effect)
Procedure, shortened: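 Inhibition of Shh signalling is measured as reduced Gli1-response-element firefly luciferase output in an NIH/3T3-derived stable reporter clone stimulated with conditioned medium for 24hr.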

[16] = qHTS assay to identify small molecule antagonists of the androgen receptor (AR) signaling pathway using the MDA cell line in the presence of 0.5 nM R1881 - cell viability counter screen (AID 1259242); note: nearly all actives have a fitted effect of over 45% in size; note: potency is the fitted concentration of half-maximal effect
Procedure, shortened: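 Cytotoxicity toward MDA-kb2 cells is measured by CellTiter-Fluor live-cell protease fluorescence after 16 hr compound exposure at 37C in the presence of 0.5 nM R1881 stimulator.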

[17] = target: Androgen receptor (Homo sapiens) (UniProt P10275); assay: qHTS assay to identify small molecule antagonists of the androgen receptor (AR) signaling pathway using the MDA cell line in the presence of 0.5 nM R1881 (AID 1259243); note: nearly all actives have a fitted effect of over 50% in size; note: potency is the fitted concentration of half-maximal effect
Androgen receptor (Homo sapiens), sequence (P10275 whole entry, looked up): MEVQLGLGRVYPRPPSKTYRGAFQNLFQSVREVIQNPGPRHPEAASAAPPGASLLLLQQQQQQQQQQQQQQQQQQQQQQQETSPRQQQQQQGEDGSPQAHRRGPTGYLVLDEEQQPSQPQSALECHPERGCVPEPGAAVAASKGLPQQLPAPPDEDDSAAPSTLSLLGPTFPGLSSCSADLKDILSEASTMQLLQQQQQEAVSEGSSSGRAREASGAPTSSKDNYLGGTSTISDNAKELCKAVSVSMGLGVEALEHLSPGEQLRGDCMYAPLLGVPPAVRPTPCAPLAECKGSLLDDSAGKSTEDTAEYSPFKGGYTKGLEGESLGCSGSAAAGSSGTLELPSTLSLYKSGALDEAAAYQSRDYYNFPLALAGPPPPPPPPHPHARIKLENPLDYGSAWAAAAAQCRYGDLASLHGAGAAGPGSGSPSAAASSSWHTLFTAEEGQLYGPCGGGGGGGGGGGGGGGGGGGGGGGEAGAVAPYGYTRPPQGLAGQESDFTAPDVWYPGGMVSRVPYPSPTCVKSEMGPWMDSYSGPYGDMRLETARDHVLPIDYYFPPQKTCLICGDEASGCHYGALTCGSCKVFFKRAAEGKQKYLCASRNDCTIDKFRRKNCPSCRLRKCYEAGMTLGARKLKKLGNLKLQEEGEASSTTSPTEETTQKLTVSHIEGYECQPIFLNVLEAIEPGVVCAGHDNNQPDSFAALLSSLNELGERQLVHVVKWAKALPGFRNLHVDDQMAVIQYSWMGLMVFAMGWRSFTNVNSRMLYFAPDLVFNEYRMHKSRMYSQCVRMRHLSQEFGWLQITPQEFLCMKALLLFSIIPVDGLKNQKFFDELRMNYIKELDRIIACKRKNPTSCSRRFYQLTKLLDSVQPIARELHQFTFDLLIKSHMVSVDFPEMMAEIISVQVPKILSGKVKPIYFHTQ
Procedure, shortened: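 Steps: seed MDA-kb2 cells, incubate 5 hr at 37C; pin-transfer compounds in DMSO; add R1881 to 0.5 nM final; incubate 16 hr; add ONE-Glo, wait 30 min at room temperature; read luminescence.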

[18] = qHTS assay to identify small molecule antagonists of the sonic hedgehog signaling (Shh) pathway - cell viability counter screen (AID 1259367); note: nearly all actives have a fitted effect of over 55% in size; note: potency is the fitted concentration of half-maximal effect
Procedure, shortened: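 NIH/3T3-derived Gli1-Luc reporter cells, 2,000/well, plated 4 hr before compound addition, then stimulated with conditioned medium for 24 hr at 37C. Viability measured in the same wells by CellTiter-Fluor fluorescence, reagent added at 23 hr for 1 hr.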

[19] = target: Estrogen receptor beta (Homo sapiens) (UniProt Q92731); assay: qHTS assay to identify small molecule agonists of the estrogen receptor beta (ER-beta) signaling pathway (AID 1259377; active = well fitted activation curve with a large enough effect in the signal ratio in the repeat runs, not every such curve was filed as active; the % refers to the signal ratio)
Estrogen receptor beta (Homo sapiens), sequence (Q92731 whole entry, looked up, the tested form may be a part): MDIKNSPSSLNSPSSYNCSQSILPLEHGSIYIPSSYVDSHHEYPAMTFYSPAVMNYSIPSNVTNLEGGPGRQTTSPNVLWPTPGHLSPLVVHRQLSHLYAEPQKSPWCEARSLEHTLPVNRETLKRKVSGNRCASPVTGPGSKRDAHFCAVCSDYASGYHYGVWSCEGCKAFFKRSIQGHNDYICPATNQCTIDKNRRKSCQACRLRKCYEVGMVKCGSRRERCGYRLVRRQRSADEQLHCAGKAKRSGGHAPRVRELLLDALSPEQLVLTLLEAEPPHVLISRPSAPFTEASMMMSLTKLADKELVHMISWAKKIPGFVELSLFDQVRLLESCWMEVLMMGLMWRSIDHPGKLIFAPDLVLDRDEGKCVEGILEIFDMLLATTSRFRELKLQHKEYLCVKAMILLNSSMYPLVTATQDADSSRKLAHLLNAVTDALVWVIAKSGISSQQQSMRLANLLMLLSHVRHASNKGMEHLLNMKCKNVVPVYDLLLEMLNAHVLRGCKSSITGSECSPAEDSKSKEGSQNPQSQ
Procedure, shortened: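 Agonist mode cell assay in GripTite HEK293T cells expressing an ER-beta fusion that drives beta-lactamase from an Upstream Activator Sequence; 16 hr compound exposure at 37C, then 2 h LiveBLAzer B/G FRET substrate at room temperature, fluorescence read-out.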

Structure (SMILES)	Potency [1]	Potency [2]	Potency [3]	Potency [4]	Potency [5]	Potency [6]	Potency [7]	Potency [8]	Potency [9]	Potency [10]	Potency [11]	Potency [12]	Potency [13]	Potency [14]	Potency [15]	Potency [16]	Potency [17]	Potency [18]	Potency [19]
S=C=Nc1cccc2ccccc12	inactive	inactive	inactive	21.7 µM (active)	inactive	inactive	30.3 µM (active)	19.1 µM (active)	inactive	inactive	53.9 µM (active)	inactive							
Clc1ccc(CO/N=C(\Cn2ccnc2)c2ccc(Cl)cc2Cl)c(Cl)c1	inactive	21.3 µM (active)	21.3 µM (active)	19 µM (active)	inactive		inactive			inactive		inactive	inactive	inactive	4.73 µM (active)				
C=COCCCl	inactive	inactive	inactive	inactive	inactive	inactive	inactive	inactive	inactive	inactive	inactive	inactive	inactive		inactive	inactive	inactive	inactive	inactive
NNC(=O)c1ccccc1	inactive	inactive	inactive	inactive	inactive	inactive		inactive		inactive	inactive	inactive			31.5 µM (active)				inactive
C=CC(=O)N(C)C	inactive	inactive	inactive	inactive	inactive	inactive	inactive	inactive	inactive	inactive	inactive		inactive		inactive	inactive		inactive	inactive
Cc1ccc(CCl)cc1	inactive	inactive	inactive	inactive	inactive	inactive	inactive	inactive	inactive	inactive	inactive	inactive	inactive		inactive	inactive		inactive	inactive
BrCBr	inactive	inactive	inactive	inactive	inactive	inactive		inactive	inactive	inactive	inactive	inactive	inactive		inactive	inactive		inactive	inactive
SCc1ccco1	inactive	inactive	inactive	inactive	inactive	inactive	inactive	inactive	inactive	inactive	inactive		inactive		61.1 µM (active)	inactive		inactive	
CC1(C)CC/C(=C/c2ccc(Cl)cc2)C1(O)Cn1cncn1 (stereo not drawn)	inactive	inactive	24.4 µM (active)			inactive		68.2 µM (active)	inactive	inactive	17.1 µM (active)		inactive	inactive		inactive	1.21 µM (active)		inactive
Oc1c(Cl)c(Cl)cc(Cl)c1Cl	inactive	inactive	47.6 µM (active)			inactive	inactive			inactive	inactive	inactive	inactive					inactive	
O=C(CCl)C(Cl)Cl	inactive	inactive	17.5 µM (active)		inactive	inactive	inactive	inactive	inactive		17.4 µM (active)	inactive	inactive		2.76 µM (active)			17.4 µM (active)	
CCCSP(=O)(OCC)SCCC	inactive	inactive	inactive	inactive	inactive	inactive			inactive	inactive	inactive	inactive		inactive	inactive	inactive		inactive	inactive
c1ccc2c(c1)[nH]c1cnccc12	inactive	inactive	inactive	inactive	inactive	inactive	inactive	inactive	inactive	inactive	inactive	inactive	inactive					inactive	inactive
C=CC(=O)OCC(COC(=O)C=C)(COC(=O)C=C)COC(=O)C=C	inactive	4.9 µM (active)	3.89 µM (active)		inactive	inactive	19.3 µM (active)	15.4 µM (active)	inactive		5.45 µM (active)	inactive	inactive		6.86 µM (active)	13.7 µM (active)	4.33 µM (active)	7.7 µM (active)	
